# From PubChem BioAssay
# “And” between values parts separate entries of the source, which are not always exact repeats. Identical values can stand only once. Inconclusive results are not listed. For some of these results: Potency and affinity values are given separately. The source made the active and inactive calls. Unless noted, how the calls were made is not given here.
# Tests used:
# [1] = molecular target: ATP-dependent translocase ABCB1 (Homo sapiens) (UniProt P08183); assay: MDR1 (ABCB1) efflux transporter inhibition, cell-based (AID 377; in the data active means fluorescence slope change above about 50%); settings: MDR1-expressing cells, fluorescent substrate accumulation slope; stronger effect = higher value; concentration not given here
# [2] = growth inhibition of DIPG glioma cells, dose response, cell-based, SU-DIPG-IV, MIPE4.0, CellTiter-Glo, qHTS (AID 1347063; cut-off not given, nearly all actives have AC50 up to about 30 µM;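 further: compound exposure lasted 48 hours before the viability readout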); settings: SU-DIPG-IV viability, CellTiter-Glo ATP luminescence
# [3] = antimalarial activity against Dd2 strain (AID 2302;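 active means growth inhibition above 50% at the single 2 µM test dose, taken to imply half-maximal potency below 2 µM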;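 further: 0% = DMSO untreated growth and 100% = chloroquine plus artemisinin killed control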); settings: P. falciparum Dd2 in RBCs, LDH growth readout, 72 h; at 2 µM; stronger effect = higher value
# [4] = molecular target: L-lactate dehydrogenase (Plasmodium falciparum (isolate CDC / Honduras)) (UniProt Q27743); assay: PfLDH activity inhibition – cell lysate, 3D7 strain, counter-screen for P. falciparum growth inhibition project (AID 2304);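 further: 0% = vehicle and 100% = reference inhibitor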; settings: P. falciparum 3D7 crude extract, LDH APAD/NBT absorbance; at 2 µM; stronger effect = higher value
# [5] = inhibition of 3D7 malaria parasite growth – strain 3D7 (AID 2306);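 further: 0% = DMSO wells and 100% = chloroquine plus artemisinin control wells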; settings: P. falciparum 3D7 erythrocytic growth, LDH absorbance, 72 h; at 2 µM; stronger effect = higher value
# [6] = molecular target: Calcium-dependent protein kinase 1 (Plasmodium falciparum (isolate 3D7)) (UniProt P62344); assay: PfCDPK1 kinase inhibitors, biochemical, TCAMS library (AID 1159585; cut-off not given, nearly all actives have IC50 up to about 0.98 µM;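 further: inhibitors leave more ATP so luminescence rises with inhibition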); settings: recombinant PfCDPK1, Kinase-Glo ATP depletion luminescence
# [7] = molecular target: Plasmodium falciparum protein kinase 6 (PK6, PF3D7_1337100) (UniProt Q8IDW1); assay: PfPK6 kinase inhibitors, biochemical, TCAMS library (AID 1159586); settings: recombinant PfPK6, Kinase-Glo ATP depletion luminescence
# [8] = molecular target: Protein kinase 7 (PK7), Plasmodium falciparum 3D7 (PF3D7_0213400) (UniProt Q7YTF7); assay: inhibition of Plasmodium PK7 catalytic activity – biochemical, TCAMS antimalarial set, Kinase-Glo luminescence (AID 1159587); settings: recombinant PfPK7, Kinase-Glo ATP depletion luminescence
# [9] = molecular target: Calcium-dependent protein kinase 4 (Plasmodium falciparum (isolate 3D7)) (UniProt Q8IBS5); assay: PfCDPK4 kinase inhibitors, biochemical, TCAMS library (AID 1159588; cut-off not given, nearly all actives have IC50 up to about 0.91 µM); settings: recombinant PfCDPK4, Kinase-Glo ATP depletion luminescence
# [10] = test system: Neuropilin-2 / VEGF-C interaction (human); assay: inhibitors of NRP2–VEGF-C binding, biochemical, microplate binding format, z-score (AID 743281); settings: microplate NRP2/VEGF-C binding assay; stronger effect = lower value
# [11] = inhibitors of Cryptococcus chitosan production, flow cytometry, Cibacron Brilliant Red staining (AID 1347148); settings: Cryptococcus neoformans chitosan, stronger effect = lower value; at 99.1 µM unless noted;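 further: compound exposure lasted three days at 37 degrees C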
# [12] = LFS_MB_1R medulloblastoma cell growth inhibition, synergistic combos for chromothripsis tumors, cisplatin or BGB combos (AID 1671452; in the data active means inhibition above about 80%;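 further: cells exposed for 96 hours before readout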); settings: LFS_MB_1R medulloblastoma cells, stronger effect = higher value
# [13] = CRL2098 osteosarcoma cell growth inhibition, synergistic combos for chromothripsis tumors, BGB or cisplatin IC20 combos (AID 1671454; in the data active means inhibition above about 80%;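 further: cells exposed for 96 h before readout; 0% = vehicle DMSO and 100% = killing by high DMSO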); settings: CRL2098 osteosarcoma cells, drug combinations, stronger effect = higher value
# [14] = HD-MB03 medulloblastoma cell growth inhibition, synergistic combos for chromothripsis tumors, BGB or cisplatin IC20 combos (AID 1671455; in the data active means inhibition above about 83%;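 further: 0% = vehicle DMSO and 100% = high DMSO as cytotoxic control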); settings: HD-MB03 medulloblastoma cells, stronger effect = higher value
# [15] = UWB1.289 ovarian carcinoma cell growth inhibition, synergistic combos for chromothripsis tumors, BGB or cisplatin combos (AID 1671456; in the data active means inhibition above about 80%;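 further: cells exposed to compound for four days; 0% = vehicle DMSO and 100% = killing by high DMSO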); settings: UWB1.289 ovarian carcinoma cells, stronger effect = higher value
# [16] = LFS_MB_2R medulloblastoma cell growth inhibition, synergistic combos for chromothripsis tumors, cisplatin combos (AID 1671457; in the data active means inhibition above about 80%;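 further: cells exposed to compound for four days before readout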); settings: LFS_MB_2R medulloblastoma cells, stronger effect = higher value
# [17] = UWB1.289_BRCA1 ovarian cancer growth, cell-based, BGB or cisplatin combinations (AID 1671459; in the data active means inhibition above about 80%); settings: UWB1.289 BRCA1 ovarian carcinoma, drug combinations, stronger effect = higher value
# [18] = human astrocyte viability loss, single and combined drugs, cytotoxicity control for chromothriptic childhood tumor combination screen, cell-based, BGB or cisplatin IC20 combos (AID 1671460; in the data active means inhibition above about 80%;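 further: cells exposed to compounds for 96 hours before viability readout; 0% = vehicle and 100% = killing control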); settings: Human astrocytes, drug combinations, stronger effect = higher value
# [19] = HepG2 cytotoxicity, primary screen, cytotoxicity control for P. falciparum antimalarial project, cell-based, ATP luminescence (AID 2303;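 active means inhibition above 50%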;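 further: 0% = DMSO wells and 100% = digitonin-killed cells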); settings: HepG2 viability, 24-48 h, at 10 µM, stronger effect = higher value
# [20] = liver-stage malaria parasite growth inhibition, primary screen, cell-based, HepG2, luciferase luminescence, HepG2 viability (AID 624349; in the data active means parasite load remaining mostly below about 12%, no sharp cut-off; inactive means mostly above about 10%;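 further: 100% = mean of DMSO negative control wells on the same plate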); settings: P. berghei liver stage in HepG2, luciferase luminescence, concentration not given here; parasite load remaining: stronger effect = lower value; viability: measured here: HepG2 viability without parasites
# [21] = measured here: combination with BGB IC40, at 0.05 µM
# [22] = measured here: combination with cisplatin, at 0.5 µM
# [23] = measured here: combination with cisplatin, at 5 µM
# [24] = measured here: combination with BGB at IC20, at 0.5 µM
# [25] = measured here: combination with cisplatin at IC20, at 0.5 µM
# [26] = measured here: combo with BGB at IC20, at 0.5 µM
# [27] = measured here: combo with cisplatin at IC20, at 0.5 µM
# [28] = measured here: inhibition with BGB combination, at 0.05 µM
# [29] = measured here: inhibition with cisplatin combination, at 0.05 µM
# [30] = BGB combination, concentration series, at 5 µM
# [31] = cisplatin combination, concentration series, at 5 µM
# [32] = measured here: combo with BGB IC20, at 0.5 µM
# [33] = measured here: combo with cisplatin IC20, at 0.5 µM
# Sequence of Protein kinase 7 (PK7), Plasmodium falciparum 3D7 (PF3D7_0213400) (Q7YTF7 1-343): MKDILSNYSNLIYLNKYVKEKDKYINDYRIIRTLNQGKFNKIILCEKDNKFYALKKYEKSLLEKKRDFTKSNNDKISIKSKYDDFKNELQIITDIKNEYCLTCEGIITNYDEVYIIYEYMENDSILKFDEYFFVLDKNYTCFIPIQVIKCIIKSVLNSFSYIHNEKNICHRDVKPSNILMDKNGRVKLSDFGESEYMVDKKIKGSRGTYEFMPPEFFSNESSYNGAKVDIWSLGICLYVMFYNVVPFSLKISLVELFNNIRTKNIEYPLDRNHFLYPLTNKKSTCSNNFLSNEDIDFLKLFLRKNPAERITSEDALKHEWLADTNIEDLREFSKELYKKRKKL
# Sequence of Calcium-dependent protein kinase 4 (Plasmodium falciparum (isolate 3D7)) (Q8IBS5 whole entry, looked up): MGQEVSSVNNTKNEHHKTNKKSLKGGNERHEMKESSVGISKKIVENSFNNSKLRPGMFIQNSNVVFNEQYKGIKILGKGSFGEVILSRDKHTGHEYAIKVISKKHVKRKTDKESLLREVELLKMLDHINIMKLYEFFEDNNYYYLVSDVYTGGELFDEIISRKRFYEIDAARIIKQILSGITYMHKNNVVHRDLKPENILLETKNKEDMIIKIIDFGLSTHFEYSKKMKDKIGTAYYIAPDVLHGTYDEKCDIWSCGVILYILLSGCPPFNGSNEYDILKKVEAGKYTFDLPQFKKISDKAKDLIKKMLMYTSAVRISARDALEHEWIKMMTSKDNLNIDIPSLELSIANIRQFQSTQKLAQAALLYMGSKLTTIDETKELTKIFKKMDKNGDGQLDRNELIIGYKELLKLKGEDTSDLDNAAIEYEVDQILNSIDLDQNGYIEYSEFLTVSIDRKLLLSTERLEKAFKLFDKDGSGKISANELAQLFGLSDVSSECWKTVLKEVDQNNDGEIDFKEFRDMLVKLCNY
# Sequence of Calcium-dependent protein kinase 1 (Plasmodium falciparum (isolate 3D7)) (P62344 whole entry, looked up): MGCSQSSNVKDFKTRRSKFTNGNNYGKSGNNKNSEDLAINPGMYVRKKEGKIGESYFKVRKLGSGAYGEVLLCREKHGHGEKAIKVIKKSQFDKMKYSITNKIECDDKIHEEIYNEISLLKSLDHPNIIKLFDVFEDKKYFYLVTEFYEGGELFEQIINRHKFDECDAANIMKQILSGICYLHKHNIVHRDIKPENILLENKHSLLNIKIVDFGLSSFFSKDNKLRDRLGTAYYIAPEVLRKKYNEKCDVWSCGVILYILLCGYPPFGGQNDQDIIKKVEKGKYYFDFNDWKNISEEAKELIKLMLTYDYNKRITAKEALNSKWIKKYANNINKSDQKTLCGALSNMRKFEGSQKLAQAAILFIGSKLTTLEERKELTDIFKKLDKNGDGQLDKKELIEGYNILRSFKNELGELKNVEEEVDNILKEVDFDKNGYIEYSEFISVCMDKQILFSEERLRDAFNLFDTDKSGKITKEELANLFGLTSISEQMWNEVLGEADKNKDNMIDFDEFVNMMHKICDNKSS
# Sequence of L-lactate dehydrogenase (Plasmodium falciparum (isolate CDC / Honduras)) (Q27743 whole entry, looked up): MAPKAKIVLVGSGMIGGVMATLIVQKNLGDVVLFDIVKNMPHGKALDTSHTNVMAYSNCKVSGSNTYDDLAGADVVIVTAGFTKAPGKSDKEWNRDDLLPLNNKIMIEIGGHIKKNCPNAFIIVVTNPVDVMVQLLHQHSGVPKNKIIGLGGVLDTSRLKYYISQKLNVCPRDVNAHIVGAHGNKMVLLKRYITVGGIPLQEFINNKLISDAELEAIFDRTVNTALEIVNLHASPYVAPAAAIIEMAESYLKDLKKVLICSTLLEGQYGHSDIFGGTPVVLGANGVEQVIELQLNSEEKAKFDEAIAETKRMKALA
# Sequence of Plasmodium falciparum protein kinase 6 (PK6, PF3D7_1337100) (Q8IDW1 1-305): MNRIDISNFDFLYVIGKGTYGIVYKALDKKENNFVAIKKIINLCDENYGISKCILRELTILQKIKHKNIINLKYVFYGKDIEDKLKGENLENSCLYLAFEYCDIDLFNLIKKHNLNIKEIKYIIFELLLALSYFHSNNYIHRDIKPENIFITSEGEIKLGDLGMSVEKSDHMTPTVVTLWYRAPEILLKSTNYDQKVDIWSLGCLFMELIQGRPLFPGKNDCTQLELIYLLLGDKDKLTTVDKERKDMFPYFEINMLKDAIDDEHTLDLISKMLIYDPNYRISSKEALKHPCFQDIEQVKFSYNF
# Sequence of ATP-dependent translocase ABCB1 (Homo sapiens) (P08183 whole entry, looked up): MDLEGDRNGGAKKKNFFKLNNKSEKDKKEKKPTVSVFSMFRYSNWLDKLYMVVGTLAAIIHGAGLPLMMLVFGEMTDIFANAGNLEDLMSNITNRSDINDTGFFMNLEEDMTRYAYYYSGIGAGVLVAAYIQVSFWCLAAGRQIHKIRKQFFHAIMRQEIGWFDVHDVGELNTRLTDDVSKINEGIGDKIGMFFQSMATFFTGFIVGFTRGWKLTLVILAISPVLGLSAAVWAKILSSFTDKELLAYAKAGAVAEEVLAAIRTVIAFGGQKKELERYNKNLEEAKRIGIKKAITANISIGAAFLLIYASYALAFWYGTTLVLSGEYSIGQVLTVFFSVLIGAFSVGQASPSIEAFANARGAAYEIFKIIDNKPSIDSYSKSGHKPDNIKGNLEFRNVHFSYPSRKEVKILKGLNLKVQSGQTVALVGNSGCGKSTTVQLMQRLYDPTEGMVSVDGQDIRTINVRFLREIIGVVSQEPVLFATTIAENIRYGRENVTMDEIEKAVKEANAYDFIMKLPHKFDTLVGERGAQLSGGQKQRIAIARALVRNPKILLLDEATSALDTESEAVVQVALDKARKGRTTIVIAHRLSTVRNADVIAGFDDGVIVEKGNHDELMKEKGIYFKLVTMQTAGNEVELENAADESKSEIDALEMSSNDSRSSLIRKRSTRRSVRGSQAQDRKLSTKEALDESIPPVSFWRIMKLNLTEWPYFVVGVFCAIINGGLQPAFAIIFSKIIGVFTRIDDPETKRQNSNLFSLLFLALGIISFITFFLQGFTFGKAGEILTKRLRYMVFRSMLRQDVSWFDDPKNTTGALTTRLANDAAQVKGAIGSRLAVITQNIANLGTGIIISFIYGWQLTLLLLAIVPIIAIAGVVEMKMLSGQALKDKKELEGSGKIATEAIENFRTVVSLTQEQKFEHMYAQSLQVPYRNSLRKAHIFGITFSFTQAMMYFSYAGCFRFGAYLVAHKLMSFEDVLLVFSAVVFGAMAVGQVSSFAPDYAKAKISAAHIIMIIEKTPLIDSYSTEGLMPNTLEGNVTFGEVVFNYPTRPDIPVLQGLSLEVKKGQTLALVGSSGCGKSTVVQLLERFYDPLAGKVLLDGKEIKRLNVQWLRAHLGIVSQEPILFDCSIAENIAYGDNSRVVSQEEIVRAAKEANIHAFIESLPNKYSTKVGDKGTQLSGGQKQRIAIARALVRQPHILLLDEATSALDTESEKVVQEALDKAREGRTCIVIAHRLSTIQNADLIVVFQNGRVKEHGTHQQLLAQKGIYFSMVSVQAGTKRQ
compound,measurement,setting,value
CN(C)CCCN1c2ccccc2CCc2ccc(Cl)cc21,fluorescence slope change,[1],179% (active)
same,AC50,[2],18.7 µM (active)
N=C(N)c1ccc(OCCCCCOc2ccc(C(=N)N)cc2)cc1,fluorescence slope change,[1],28.9% (inactive)
same,growth inhibition,[3],98% (active)
same,inhibition,[4],-2% (inactive)
same,growth inhibition,[5],99% (active)
same,outcome,[6],inactive
same,outcome,[7],inactive
same,outcome,[8],inactive
same,outcome,[9],inactive
Oc1ccc(/C=C/c2cc(O)cc(O)c2)cc1,fluorescence slope change,[1],28.4% (inactive)
same,z-score,[10],-0.145 (inactive)
same,fold fluorescence,[11],7.05 [at 219.1 µM] (inactive)
CN1C(C(=O)Nc2ccccn2)=C(O)c2ccccc2S1(=O)=O,z-score,[10],-1.26 (inactive)
same,fold fluorescence,[11],4.04 [at 150.9 µM] (inactive)
CCN(CC)CCCC(C)Nc1c2ccc(Cl)cc2nc2ccc(OC)cc12 (centres undefined),fluorescence slope change,[1],75.1% (active)
same,growth inhibition,[3],101% (active)
same,inhibition,[4],0% (inactive)
same,growth inhibition,[5],101% (active)
same,outcome,[6],inactive
same,outcome,[7],inactive
same,outcome,[8],inactive
same,outcome,[9],inactive
same,inhibition,[12]; at 0.5 µM,3.87% (inactive)
same,inhibition,[12]; [21],-25.2%
same,inhibition,[12]; [22],4.45%
same,inhibition,[12]; [23],100%
same,inhibition,[13]; at 0.5 µM,-21.4% (inactive)
same,inhibition,[13]; [24],-24.3%
same,inhibition,[13]; [25],-28%
same,inhibition,[14]; at 0.5 µM,0.06% (inactive)
same,inhibition,[14]; [26],19%
same,inhibition,[14]; [27],-11.8%
same,inhibition,[15]; at 0.5 µM,5.88% (inactive)
same,inhibition,[15]; [28],-7.63%
same,inhibition,[15]; [29],-3.99%
same,inhibition,[16]; at 0.5 µM,2.36% (inactive)
same,inhibition,[16]; [22],15%
same,inhibition,[16]; [23],96.1%
same,inhibition,[17]; [30],103%
same,inhibition,[17]; at 0.5 µM,1.64% (inactive)
same,inhibition,[17]; [31],117%
same,inhibition,[18]; at 0.5 µM,-27.9% (inactive)
same,inhibition,[18]; [32],-30.9%
same,inhibition,[18]; [33],-37.3%
Cc1noc(NS(=O)(=O)c2ccc(N)cc2)c1C,outcome,[2],inactive
c1ccc(CC2=NCCN2)cc1,growth inhibition,[3],0% (inactive)
same,inhibition,[19],3% (inactive)
same,inhibition,[4],-3% (inactive)
same,growth inhibition,[5],94% (active)
same,outcome,[6],inactive
same,outcome,[7],inactive
same,outcome,[8],inactive
same,outcome,[9],inactive
CCN(CCO)CCCC(C)Nc1ccnc2cc(Cl)ccc12 (centres undefined),growth inhibition,[3],0% (inactive)
same,inhibition,[19],3% (inactive)
same,inhibition,[4],-1% (inactive)
same,growth inhibition,[5],99% (active)
same,parasite load remaining,[20],156% (inactive) and 84.1% (inactive)
same,viability,[20],88.4% and 102%
same,outcome,[6],inactive
same,outcome,[7],inactive
same,outcome,[8],inactive
same,outcome,[9],inactive
same,outcome,[2],inactive
CCC1(c2ccccc2)C(=O)NCNC1=O,AC50,[2],5.9 µM (active)
Clc1cccc(Cl)c1NC1=NCCN1,fluorescence slope change,[1],110% (active)
same,z-score,[10],0.177 (inactive)
same,fold fluorescence,[11],4.6 [at 217.3 µM] (inactive)
CC[C@H]1CN2CCc3cc(OC)c(OC)cc3[C@@H]2C[C@@H]1C[C@H]1NCCc2cc(OC)c(OC)cc21,growth inhibition,[3],99% (active)
same,inhibition,[19],43% (inactive)
same,inhibition,[4],-3% (inactive)
same,growth inhibition,[5],101% (active)
same,parasite load remaining,[20],-66.8% (active)
same,viability,[20],76.3%
same,outcome,[6],inactive
same,outcome,[7],inactive
same,outcome,[8],inactive
same,outcome,[9],inactive
same,AC50,[2],0.526 µM (active)
CCN(CC)CCCC(C)Nc1ccnc2cc(Cl)ccc12 (centres undefined),fluorescence slope change,[1],-4.1% (inactive)
same,growth inhibition,[3],96% (active)
same,inhibition,[19],12% (inactive)
same,inhibition,[4],-1% (inactive)
same,growth inhibition,[5],100% (active)
same,outcome,[6],inactive
same,outcome,[7],inactive
same,outcome,[8],inactive
same,outcome,[9],inactive
CCCCCN=C(N)N/N=C/c1c[nH]c2ccc(OC)cc12,growth inhibition,[3],2% (inactive)
same,inhibition,[19],16% (inactive)
same,inhibition,[4],-6% (inactive)
same,growth inhibition,[5],86% (active)
same,parasite load remaining,[20],142% (inactive) and 119% (inactive)
same,viability,[20],84.9% and 86.2%
same,outcome,[10],inactive
same,outcome,[6],inactive
same,outcome,[7],inactive
same,outcome,[8],inactive
same,outcome,[9],inactive
CCC(C)(C)C(=O)O[C@H]1C[C@@H](C)C=C2C=C[C@H](C)[C@H](CC[C@@H]3C[C@@H](O)CC(=O)O3)[C@H]21,AC50,[2],18.7 µM (active)
Nc1nc2c(ncn2COCCO)c(=O)[nH]1,outcome,[2],inactive
same,inhibition,[12]; at 0.5 µM,-33.9% (inactive) and -12.8% (inactive)
same,inhibition,[12]; [21],-30% and -19.3%
same,inhibition,[12]; [22],-22.8% and -6.62%
same,inhibition,[12]; [23],-40.1% and -62.2%
same,inhibition,[13]; at 0.5 µM,-82.3% (inactive) and -42.2% (inactive)
same,inhibition,[13]; [24],-65.6% and -27.8%
same,inhibition,[13]; [25],-92.2% and -76%
same,inhibition,[14]; at 0.5 µM,-9.51% (inactive) and -3.72% (inactive)
same,inhibition,[14]; [26],-2.11% and -3.06%
same,inhibition,[14]; [27],-19.5% and -6.04%
same,inhibition,[15]; at 0.5 µM,-7.84% (inactive) and 5.52% (inactive)
same,inhibition,[15]; [28],-9.01% and -4.82%
same,inhibition,[15]; [29],-11.4% and 12.5%
same,inhibition,[16]; at 0.5 µM,-16.1% (inactive) and -6.37% (inactive)
same,inhibition,[16]; [22],-14.9% and -19.4%
same,inhibition,[16]; [23],-76% and -8.06%
same,inhibition,[17]; [30],-23.1% and 1.37%
same,inhibition,[17]; at 0.5 µM,-9.4% (inactive) and 8.78% (inactive)
same,inhibition,[17]; [31],-14.8% and -13.6%
same,inhibition,[18]; at 0.5 µM,-9.43% (inactive) and 7.59% (inactive)
same,inhibition,[18]; [32],-2.39% and 2.09%
same,inhibition,[18]; [33],-29.6% and 5.16%
